Results from PubChem BioAssay.
Several values for one entry are separate records, joined by “and”; a condition that tells them apart may be missing. Equal values may be shown once. Activity calls are given as the source filed them. Unless noted, how the calls were made is not given here.

Key:
[1] = Cy5 fluorescence interference with SSB-bound oligo, artefact control for HCV NS3 helicase inhibitor project, biochemical, NIH Clinical Collection, E. coli SSB (AID 743268)
[2] = tested on: Hepatitis C virus NS3 helicase; test: HCV NS3 helicase inhibitors, primary screen, biochemical, fluorescence polarization, NIH Clinical Collection (AID 743270); details: NS3 helicase binding to Cy5-dT15 DNA, stronger effect = higher value, concentration not given here
[3] = biological target: Single-stranded DNA-binding protein (Escherichia coli (strain K12)) (UniProt P0AGE0); test: E. coli SSB displacement from DNA, counter-screen for HCV NS3 helicase inhibitor project, biochemical, fluorescence polarization, NIH Clinical Collection (AID 743271; in the data active means inhibition above about 28%); details: stronger effect = higher value, concentration not given here
[4] = fluorescence interference in NS3h assay format, artefact control for HCV NS3 helicase inhibitor project, biochemical, NIH Clinical Collection (AID 743272); details: fluorescence interference counterscreen, stronger effect = lower value;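 further: HCV NS3 helicase with a Cy5 labelled single stranded DNA probe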
[5] = stimulators of nuclear beta-catenin in C2C12, primary screen, imaging, WNT3A-conditioned medium, mouse C2C12, NPC library (AID 1117326; in the data active means nuclear beta-catenin stimulation mostly above about 4.2%, no sharp cut-off; inactive means mostly below about 10%); details: stronger effect = higher value
[6] = stimulators of insulin release from INS-1E, primary screen, cell-based, 5 mM glucose, NPC library (AID 1117329;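 active means compound raises insulin release from rat beta cells at 5 mM glucose, no numeric limit stated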); details: rat INS-1E insulin secretion, at 10 µM, stronger effect = higher value
[7] = growth inhibition of GSK3B-pretreated HCT116 cells – cell-based, CellTiter-Glo, 0.2 to 20 µM (AID 1117336;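 active means compounds lowering colon cancer cell viability after pretreatment blocking the GSK3B kinase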); details: HCT116 viability after GSK3B inhibitor, at 20 µM, stronger effect = higher value
[8] = inhibition of endothelial tube formation, primary screen, imaging, VEGF stimulated, CD31 staining, tube area, NPC library (AID 1117340;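 active means compound that reduces growth-factor-driven endothelial tube area in a mixed cell culture, no cutoff stated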); details: VEGF-stimulated ADSC/ECFC co-culture, at 10 µM, stronger effect = higher value
[9] = glucagon-like peptide 1 release enhancers, primary assay, NCI-H716 cell line, NPC library (AID 1117341;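 active means compound raises GLP1 secretion from the human gut endocrine cells, with no numeric limit stated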); details: NCI-H716 cells, at 10 µM, stronger effect = higher value
[10] = HCT116 colon cancer cell growth inhibition, primary screen, CellTiter-Glo luminescence, NPC library (AID 1117342;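 active means compounds that lower survival of HCT116 colon cancer cells in the luminescence readout, no numeric limit stated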); details: at 20 µM (top of the series)
[11] = CellTiter-Glo luminescent readout of SW480 viability loss, NPC library primary (AID 1117343;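 active means compounds that lower viability of the colon cancer cells in the luminescence readout, with no numeric limit stated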); details: CellTiter-Glo luminescence; at 20 µM (top of the series)
[12] = decreased DLD-1 cellular survival, CellTiter-Glo luminescent readout, NPC compound collection, primary HTS (AID 1117346;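 active means compounds that lower survival of DLD-1 colon cancer cells in the luminescence readout, no cutoff given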); details: DLD-1 viability, CellTiter-Glo luminescence; at 20 µM (top of the series)
[13] = biological target: 6-phosphogluconate dehydrogenase, decarboxylating (Homo sapiens) (UniProt P52209); test: 6PGD enzyme inhibitors, primary screen, biochemical, human, recombinant enzyme, NADPH absorbance (AID 1159550;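 active means at least 20% inhibition of 6-phosphogluconate dehydrogenase activity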); details: recombinant 6PGD, NADPH absorbance 341 nm; at 10 µM; stronger effect = higher value
6-phosphogluconate dehydrogenase, decarboxylating (Homo sapiens), sequence (P52209 whole entry, looked up): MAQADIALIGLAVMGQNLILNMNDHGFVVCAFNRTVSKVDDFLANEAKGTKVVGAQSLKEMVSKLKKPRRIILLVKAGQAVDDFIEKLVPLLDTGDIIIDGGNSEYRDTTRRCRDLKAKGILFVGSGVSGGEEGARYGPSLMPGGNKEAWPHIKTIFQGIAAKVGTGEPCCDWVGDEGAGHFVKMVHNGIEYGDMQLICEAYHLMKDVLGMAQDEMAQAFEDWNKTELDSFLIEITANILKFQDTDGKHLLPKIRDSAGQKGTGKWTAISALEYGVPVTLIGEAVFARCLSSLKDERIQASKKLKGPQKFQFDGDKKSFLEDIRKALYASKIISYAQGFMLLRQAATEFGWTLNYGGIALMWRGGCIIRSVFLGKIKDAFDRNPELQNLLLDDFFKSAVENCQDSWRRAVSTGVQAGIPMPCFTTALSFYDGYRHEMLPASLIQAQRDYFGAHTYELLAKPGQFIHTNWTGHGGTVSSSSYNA

[14] = differential killing of epithelial or mesenchymal cells, primary screen, imaging, PC-3E GFP, TEM4-18 mCherry, co-culture (AID 1345086;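 active means compounds killing one labelled cell type while sparing the other, by normalised counts and ratio limits, not self-fluorescent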;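 on all read-outs here: cells exposed to compound for 72 h before imaging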;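 on red/green cell ratio (normalised): normalised mesenchymal count divided by normalised epithelial count so high means epithelial killing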); details: imaging cell counts, at 1 µM; for red/green cell ratio (normalised): actives lie on both sides, counts scaled to control wells, 1 = unselective
[15] = survival rescue of mitochondrial mutant cells in low glucose, primary screen, MELAS cybrids, Rieske KO mouse fibroblasts, CellTiter-Glo (AID 1508586;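 active means mean z-score across replicates of 1.96 or higher in either the MELAS or the Rieske mutant cell line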;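 further: z relative to plate mean and SD of compound and empty wells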)
[16] = biological target: NAD(+) hydrolase SARM1 (Homo sapiens) (UniProt Q6SZW1); test: SARM1 TIR NADase inhibitors, cell lysate, NAD-Glo luminescence (AID 1508614;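 active means compound whose remaining NAD level is above about 45 nM, limit read from the data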); details: SAM-TIR HEK293T lysate NADase, at 1 µM, stronger effect = higher value
NAD(+) hydrolase SARM1 (Homo sapiens), sequence (Q6SZW1 whole entry, looked up, the tested form may be a part): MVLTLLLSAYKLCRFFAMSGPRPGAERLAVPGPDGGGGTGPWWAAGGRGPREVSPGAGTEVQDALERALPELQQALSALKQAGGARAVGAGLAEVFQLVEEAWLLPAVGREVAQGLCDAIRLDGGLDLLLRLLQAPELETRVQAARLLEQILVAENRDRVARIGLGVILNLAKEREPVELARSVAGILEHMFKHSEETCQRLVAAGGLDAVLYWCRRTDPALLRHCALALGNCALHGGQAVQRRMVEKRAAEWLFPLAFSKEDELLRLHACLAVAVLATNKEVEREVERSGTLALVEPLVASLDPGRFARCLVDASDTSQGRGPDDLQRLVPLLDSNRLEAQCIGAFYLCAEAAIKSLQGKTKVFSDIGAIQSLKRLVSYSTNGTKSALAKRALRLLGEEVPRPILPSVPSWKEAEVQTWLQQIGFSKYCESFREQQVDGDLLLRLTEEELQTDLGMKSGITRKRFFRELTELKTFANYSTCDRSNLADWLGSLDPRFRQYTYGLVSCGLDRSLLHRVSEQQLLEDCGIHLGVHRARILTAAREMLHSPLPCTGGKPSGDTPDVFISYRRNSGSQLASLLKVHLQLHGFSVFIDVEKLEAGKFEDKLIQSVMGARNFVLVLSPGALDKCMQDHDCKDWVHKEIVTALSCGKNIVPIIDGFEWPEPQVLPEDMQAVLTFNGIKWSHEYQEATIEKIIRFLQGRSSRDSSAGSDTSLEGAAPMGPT

[17] = biological target: Mitogen-activated protein kinase 7 (Homo sapiens) (UniProt Q13164); test: ERK5 transactivation activators in reporter cells, primary screen, cell-based, HTS (AID 1508626;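 active means luciferase signal above three times the same-plate solvent-only control wells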;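 further: luciferase driven by Gal4-ERK5 fusion binding five Gal4 sites before minimal TATA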); details: HeLa Gal4-ERK5 transactivation, 18 h, at 5 µM, stronger effect = higher value
Mitogen-activated protein kinase 7 (Homo sapiens), sequence (Q13164 whole entry, looked up, the tested form may be a part): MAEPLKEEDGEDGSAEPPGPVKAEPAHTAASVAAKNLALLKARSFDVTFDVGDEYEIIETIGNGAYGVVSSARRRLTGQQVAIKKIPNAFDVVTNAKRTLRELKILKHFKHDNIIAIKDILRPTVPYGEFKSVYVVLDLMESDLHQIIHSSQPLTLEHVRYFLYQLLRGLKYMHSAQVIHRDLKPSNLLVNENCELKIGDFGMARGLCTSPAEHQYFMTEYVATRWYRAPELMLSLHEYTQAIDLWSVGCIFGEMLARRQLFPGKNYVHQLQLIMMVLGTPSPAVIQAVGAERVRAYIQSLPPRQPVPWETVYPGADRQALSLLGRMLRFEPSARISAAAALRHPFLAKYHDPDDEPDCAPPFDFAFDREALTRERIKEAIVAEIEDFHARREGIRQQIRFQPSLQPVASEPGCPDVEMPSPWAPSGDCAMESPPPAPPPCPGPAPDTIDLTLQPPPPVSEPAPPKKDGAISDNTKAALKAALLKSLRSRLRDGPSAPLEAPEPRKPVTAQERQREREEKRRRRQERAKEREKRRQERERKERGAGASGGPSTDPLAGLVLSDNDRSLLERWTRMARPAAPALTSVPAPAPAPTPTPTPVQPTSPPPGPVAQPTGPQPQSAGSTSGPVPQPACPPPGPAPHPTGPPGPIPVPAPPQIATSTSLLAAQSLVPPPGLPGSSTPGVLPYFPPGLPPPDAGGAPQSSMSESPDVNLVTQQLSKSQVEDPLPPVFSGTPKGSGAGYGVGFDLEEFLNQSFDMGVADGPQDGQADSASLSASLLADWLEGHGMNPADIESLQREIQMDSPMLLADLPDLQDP

[18] = tested on: F380Y; test: modulators of BK channel variants, profiling panel, selectivity assay, cell-based, U2OS BacMam, thallium flux, beta subunits (AID 1259406;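 active means thallium flux through the channel raised or lowered by more than 3 SD from vehicle-only wells, actives on both sides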;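 further: initial slope of Thallos dye fluorescence rise after thallium is added; log ratio against the mean of 0.3% DMSO vehicle wells on the same plate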); details: at 30 µM
[19] = liver-stage malaria parasite growth inhibition, primary screen, cell-based, HepG2, luciferase luminescence, HepG2 viability (AID 624349; in the data active means parasite load remaining mostly below about 12%, no sharp cut-off; inactive means mostly above about 10%;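 further: 100% = mean of DMSO negative control wells on the same plate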); details: P. berghei liver stage in HepG2, luciferase luminescence, concentration not given here; parasite load remaining: stronger effect = lower value; viability: measured here: HepG2 viability without parasites
[20] = sensitizers of A549 cells to miR-34 induction, primary screen, imaging, A549 dox-inducible miR-34, nuclei and caspase counts (AID 1347080;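 active means compounds whose cell count with miR-34 switched on is under 0.7 times the count with it off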); details: A549 miR-34 inducible, Hoechst nuclei count, 48 h
[21] = measured here: epithelial PC-3E GFP cell survival
[22] = measured here: mesenchymal TEM4-18 mCherry cell survival
[23] = MELAS cybrid survival, CellTiter-Glo 48 h, stronger effect = higher value
[24] = Rieske KO mouse fibroblast survival, CellTiter-Glo 72 h
[25] = stronger effect = lower value, cell number ratio, induced over uninduced
[26] = measured here: relative caspase fold change +Dox/-Dox
[27] = measured here: total cells with miR-34 induction, stronger effect = lower value
[28] = measured here: total cells without miR-34 induction

NC(N)=NC(=O)c1nc(Cl)c(N)nc1N
fluorescence ratio [1]: 0.95 (inactive)
inhibition [2]: 6.73% (inactive)
inhibition [3]: 13.8% (inactive)
fluorescence ratio [4]: 0.9 (inactive)
nuclear beta-catenin stimulation ([5]; at 10 µM): 0.7% (inactive)
nuclear beta-catenin stimulation ([5]; stimulation, at 2 µM): -2%
insulin secretion stimulation [6]: 4.35% (inactive)
viability decrease [7]: 3.2% (inactive)
tube area decrease [8]: 1.1% (inactive)
GLP1 secretion stimulation [9]: 2% (inactive)
inhibition of viability [10]: 3% (inactive)
viability decrease (inhibition) [11]: 1.8% (inactive)
viability decrease (inhibition) [12]: -11.5% (inactive)
inhibition [13]: 7.13% (inactive)
red/green cell ratio (normalised) [14]: 0.85 (inactive)
normalised cell number [14, 21]: 1.29
normalised cell number [14, 22]: 1.1
z-score [15, 23]: -0.14 (inactive) and -0.352 (inactive) and 0.738 (inactive)
z-score [15, 24]: 0.245 and 0.664 and 0.681
remaining NAD [16]: 10 nM (inactive)
luciferase signal [17]: 44 AU (inactive)
log fold change Tl+ flux [18]: -0.00821 (inactive)

CCOC(=O)C1=C(COCCN)NC(C)=C(C(=O)OC)C1c1ccccc1Cl (centres undefined)
parasite load remaining [19]: 22.9% (inactive) and 39.3% (inactive) and 49.9% (inactive)
viability [19]: 107% and 67.5% and 111%
nuclear beta-catenin stimulation ([5]; at 10 µM): 87.9% (active)
nuclear beta-catenin stimulation ([5]; stimulation, at 2 µM): 10%
insulin secretion stimulation [6]: 11.6% (inactive)
viability decrease [7]: 99.2% (active)
tube area decrease [8]: 87.8% (active)
GLP1 secretion stimulation [9]: 0.5% (inactive)
inhibition of viability [10]: 99.3% (active)
viability decrease (inhibition) [11]: 102% (active)
viability decrease (inhibition) [12]: 92% (active)
inhibition [13]: 3.33% (inactive)
red/green cell ratio (normalised) [14]: 0.9 (inactive)
normalised cell number [14, 21]: 1.26
normalised cell number [14, 22]: 1.13
z-score [15, 23]: -0.269 (inactive) and 0.142 (inactive) and -0.356 (inactive)
z-score [15, 24]: 0.139 and -0.0453 and -0.413
remaining NAD [16]: 10 nM (inactive)
luciferase signal [17]: 104 AU (inactive)

CC(=O)OCC(=O)[C@@]1(O)CC[C@H]2[C@@H]3CCC4=CC(=O)C=C[C@]4(C)[C@H]3[C@@H](O)C[C@@]21C
parasite load remaining [19]: 83.8% (inactive)
viability [19]: 90.8%
fluorescence ratio [1]: 0.95 (inactive)
inhibition [2]: -5% (inactive)
inhibition [3]: -0.48% (inactive)
fluorescence ratio [4]: 0.91 (inactive)
nuclear beta-catenin stimulation ([5]; at 10 µM): 1.2% (inactive)
nuclear beta-catenin stimulation ([5]; stimulation, at 2 µM): 0%
insulin secretion stimulation [6]: 1% (inactive)
viability decrease [7]: 6.6% (inactive)
tube area decrease [8]: 5.5% (inactive)
GLP1 secretion stimulation [9]: 1.2% (inactive)
inhibition of viability [10]: -4.6% (inactive)
viability decrease (inhibition) [11]: -9.3% (inactive)
viability decrease (inhibition) [12]: -10.8% (inactive)
inhibition [13]: 20% (inactive)
fold change [20, 25]: 0.981 (inactive)
fold change [20, 26]: 0.792
cell count [20, 27]: 8020
cell count [20, 28]: 8180
remaining NAD [16]: 10 nM (inactive)
luciferase signal [17]: 60 AU (inactive)
log fold change Tl+ flux [18]: 0.0438 (inactive)

Nc1nc2ccc(OC(F)(F)F)cc2s1
fluorescence ratio [1]: 0.95 (inactive)
inhibition [2]: -5.94% (inactive)
inhibition [3]: -0.87% (inactive)
fluorescence ratio [4]: 0.87 (inactive)
nuclear beta-catenin stimulation ([5]; at 10 µM): 0.7% (inactive)
nuclear beta-catenin stimulation ([5]; stimulation, at 2 µM): -0.8%
insulin secretion stimulation [6]: -2.4% (inactive)
viability decrease [7]: 32.5% (inactive)
tube area decrease [8]: 34% (inactive)
GLP1 secretion stimulation [9]: 0.6% (inactive)
inhibition of viability [10]: 21.7% (inactive)
viability decrease (inhibition) [11]: 88.8% (active)
viability decrease (inhibition) [12]: 47.1% (inactive)
inhibition [13]: 2.66% (inactive)
red/green cell ratio (normalised) [14]: 1.07 (inactive)
normalised cell number [14, 21]: 1.04
normalised cell number [14, 22]: 1.11
z-score [15, 23]: 0.0258 (inactive) and 0.56 (inactive) and -1.11 (inactive)
z-score [15, 24]: 0.111 and -0.202 and -1.33
remaining NAD [16]: 10 nM (inactive)

CNCCCC12CCC(c3ccccc31)c1ccccc12
fluorescence ratio [1]: 0.97 (inactive)
inhibition [2]: -1.98% (inactive)
inhibition [3]: -1.64% (inactive)
fluorescence ratio [4]: 0.83 (inactive)
nuclear beta-catenin stimulation ([5]; at 10 µM): 1.9% (inactive)
nuclear beta-catenin stimulation ([5]; stimulation, at 2 µM): -0.1%
insulin secretion stimulation [6]: 12.2% (inactive)
viability decrease [7]: 55.6% (active)
tube area decrease [8]: 12.2% (inactive)
GLP1 secretion stimulation [9]: 4.8% (inactive)
inhibition of viability [10]: 87.4% (active)
viability decrease (inhibition) [11]: 121% (active)
viability decrease (inhibition) [12]: 68.3% (active)
inhibition [13]: 8.09% (inactive)
red/green cell ratio (normalised) [14]: 0.89 (inactive)
normalised cell number [14, 21]: 1.11
normalised cell number [14, 22]: 0.98
z-score [15, 23]: -0.365 (inactive) and 0.126 (inactive) and 0.618 (inactive)
z-score [15, 24]: 0.802 and 0.382 and 0.29
remaining NAD [16]: 10 nM (inactive)
luciferase signal [17]: 48 AU (inactive)
log fold change Tl+ flux [18]: 0.104 (inactive)

CC(=O)S[C@@H]1CC2=CC(=O)CC[C@]2(C)[C@H]2CC[C@@]3(C)[C@@H](CC[C@@]34CCC(=O)O4)[C@H]12
fluorescence ratio [1]: 0.99 (inactive)
inhibition [2]: -3.18% (inactive)
inhibition [3]: -0.48% (inactive)
fluorescence ratio [4]: 0.9 (inactive)
nuclear beta-catenin stimulation ([5]; at 10 µM): 4.4% (inactive)
nuclear beta-catenin stimulation ([5]; stimulation, at 2 µM): 2.4%
insulin secretion stimulation [6]: -2% (inactive)
viability decrease [7]: -2% (inactive)
tube area decrease [8]: 17% (inactive)
GLP1 secretion stimulation [9]: 2.4% (inactive)
inhibition of viability [10]: 28.7% (inactive)
viability decrease (inhibition) [11]: 41.7% (inactive)
viability decrease (inhibition) [12]: 26.4% (inactive)
inhibition [13]: 14.1% (inactive)
fold change [20, 25]: 0.941 (inactive) and 0.878 (inactive) and 0.848 (inactive)
fold change [20, 26]: 1.96 and 1.1 and 1.66
cell count [20, 27]: 8520 and 7420 and 8230
cell count [20, 28]: 9050 and 8450 and 9710
z-score [15, 23]: 0.887 (inactive) and 0.469 (inactive)
z-score [15, 24]: 0.325 and -0.236
remaining NAD [16]: 10 nM (inactive)
luciferase signal [17]: 56 AU (inactive)
log fold change Tl+ flux [18]: -0.00371 (inactive)

CC1(C)O[C@@H]2C[C@H]3[C@@H]4C[C@H](F)C5=CC(=O)C=C[C@]5(C)[C@H]4[C@@H](O)C[C@]3(C)[C@]2(C(=O)CO)O1
parasite load remaining [19]: 33.4% (inactive) and 143% (inactive)
viability [19]: 88.6% and 103%
fluorescence ratio [1]: 1.07 (inactive)
inhibition [2]: -0.45% (inactive)
inhibition [3]: -1.24% (inactive)
fluorescence ratio [4]: 0.99 (inactive)
nuclear beta-catenin stimulation ([5]; at 10 µM): -0.2% (inactive)
nuclear beta-catenin stimulation ([5]; stimulation, at 2 µM): 1.6%
insulin secretion stimulation [6]: 1.6% (inactive)
viability decrease [7]: -31.1% (inactive)
tube area decrease [8]: -14.6% (inactive)
GLP1 secretion stimulation [9]: -0.5% (inactive)
inhibition of viability [10]: -1.83% (inactive)
viability decrease (inhibition) [11]: 15% (inactive)
viability decrease (inhibition) [12]: -3.1% (inactive)
inhibition [13]: -16.5% (inactive)
fold change [20, 25]: 1 (inactive) and 0.779 (inactive)
fold change [20, 26]: 1.38 and 0.877
cell count [20, 27]: 7820 and 5180
cell count [20, 28]: 7800 and 6650
z-score [15, 23]: -0.397 (inactive)
z-score [15, 24]: 0.665
remaining NAD [16]: 10 nM (inactive)
luciferase signal [17]: 344 AU (active)
log fold change Tl+ flux [18]: 0.00732 (inactive)
